This passage reports Potency and outcome results from PubChem BioAssay (Tox21).

Assay [1] is described as follows: qHTS assay for small molecule agonists of the p53 signaling pathway (AID 651631; calls by dose curve; further: nearly all actives have a fitted effect of over 15% in size). Conditions: HCT-116 p53RE-bla reporter, beta-lactamase FRET ratio, 16 h; series mostly up to 73.3 µM. In outline: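 HCT-116 p53RE-bla reporter line, 16 h compound treatment at 37 °C, then fluorescence after 2 h with B/G FRET substrate.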
Assay [2] is described as follows: qHTS assay for small molecules that induce genotoxicity in human embryonic kidney cells expressing luciferase-tagged ATAD5 (AID 651632). Further: nearly all actives have a fitted effect of over 15% in size. The settings on record: HEK293T ATAD5-luciferase induction, 16 h; series mostly up to 83.3 µM. In a few lines: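 Luminescence read-out: after 16 hr compound exposure at 37C, ATAD5-luciferase HEK293T cells received Amplite, 30 min RT, then CCD imaging. A rise in signal marks genotoxic stress.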

Assay [3] in a line: qHTS assay for small molecule agonists of the p53 signaling pathway - cell viability (AID 651633; calls by dose curve; further: nearly all actives have a fitted effect of over 30% in size). The settings on record: p53RE-bla HCT-116 viability, ATP luminescence, 16 h; series mostly up to 83.3 µM. In a few lines:
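p53RE-bla cells, seeded at 4,000 per well and rested 5 h at 37 C/5% CO2, received compounds in DMSO for 16 h at 37 C. CellTiter-Glo was then added, and luminescence was read after 30 min at room temperature to gauge cytotoxicity.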

A short description of assay [4]: qHTS assay for small molecules that induce genotoxicity in human embryonic kidney cells expressing luciferase-tagged ATAD5 - cell viability (AID 651634; calls by dose curve; further: nearly all actives have a fitted effect of over 25% in size). The settings on record: HEK293T ATAD5-luc cells viability, CellTiter-Fluor, 15.5 h; series mostly up to 83.3 µM. In outline:
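HEK293T ATAD5-luc cells, 2,000/well; compound 15.5 hr, 37C/5% CO2; CellTiter-Fluor 30 min, 37C; fluorescence read.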

Assay [5] is described as follows: qHTS assay for small molecule disruptors of the mitochondrial membrane potential - cell viability (AID 720634; calls by dose curve;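 further: human HepG2 liver cancer cells; nearly all actives have a fitted effect of over 20% in size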). The settings on record: HepG2 viability, ATP luminescence (CellTiter-Glo), 1 h; series mostly up to 83.2 µM. In outline: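 Luminescence from CellTiter-Glo (ATP content) gave viability in HepG2 cells, read in the same wells as the MMP dye assay after 1 hr compound exposure at 37 C.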

The nature of assay [6]: qHTS assay for small molecule disruptors of the mitochondrial membrane potential (AID 720635). Further: potency means the concentration at half of the fitted maximal effect. Conditions: HepG2 mitochondrial membrane potential, Mito-MPS dye ratio; series mostly up to 83.2 µM. In outline: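 HepG2 cells (2,000/well) attached overnight at 37C, then took compound for 1 hr at 37C, 5% CO2. Mito-MPS dye was added for 30 min; fluorescence was read at 490/535 nm (monomers) and 540/590 nm (aggregates).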

Assay [7] in a line: qHTS assay to test for compound auto fluorescence at 590 nm (red) in HepG2 cells (AID 720674). Conditions: HepG2 autofluorescence, red 540/590 nm, 1 h; series mostly up to 91.3 µM. In outline:
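Intrinsic compound fluorescence in the red window (Ex/Em 540/590 nm) is measured in attached HepG2 cells exposed for 1 hr, DMSO vehicle as baseline, benchmarked to Rose Bengal sodium.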

Assay [8] can be described thus: qHTS assay to test for compound auto fluorescence at 535 nm (green) in HepG2 cells (AID 720675). Conditions: green autofluorescence 485/535 nm, 1 h; series mostly up to 91.3 µM.
Assay [9] can be described thus: qHTS assay to test for compound auto fluorescence at 590 nm (red) in HEK293 cells (AID 720679). The settings on record: red autofluorescence 540/590 nm; series mostly up to 91.3 µM. In outline:
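Red autofluorescence, HEK293 cells: 2,000 cells/well; attach 4-5 hr 37C; add 23 nL cpd or DMSO; incubate o/n 37C 5% CO2; read Ex540/Em590; Rose Bengal sodium reference.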

A short description of assay [10]: qHTS assay to test for compound auto fluorescence at 460 nm (blue) in HEK293 cells (AID 720678). The settings on record: blue autofluorescence 405/460 nm; series mostly up to 91.3 µM. In a few lines:
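Intrinsic compound fluorescence is recorded in live HEK293 cultures after overnight incubation at 37C, 5% CO2, using excitation 405 nm and emission 460 nm. Values are referenced to triamterene.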

Values joined by “and” are separate entries in the source; they are usually repeats but may differ in a detail not shown here. Equal entries are not always repeated. Inconclusive results are not listed. Active and inactive are the calls of the source. Unless noted, the call rests on the fitted dose curve; in most records, active means well fitted curve in the direction sought with a large enough effect in the repeat runs; inconclusive means weak or mixed curves; inactive means no such curve, though single readings can be large; an effect the other way counts as inactive or inconclusive.

On to `NC(N)=NC(=O)c1nc(Cl)c(N)nc1N`, for which the Potency entry in assay [1], in [2], in [3], in assay [4], in [5] and in [6] was “inactive” throughout. The call in assay [7], in [8] and in [9] was inactive.
Consider `CCC1(c2ccccc2)C(=O)NCNC1=O`, for which the Potency result in [1], in [3], in [5] and in assay [6] was “inactive” each time. For the same compound, the call in assay [7], in assay [8], in [10] and in assay [9] was inactive.
For `CC(=O)OCC(COC(C)=O)OC(C)=O`, the Potency entry in [2], in assay [3], in [4], in [5] and in [6] was “inactive” each time. The result in assay [7], in assay [8] and in assay [9] was inactive.
Take `C/C=C/c1ccc(OC)cc1`: the Potency result in assay [3], in assay [4] and in assay [5] was “inactive” in each case. Besides, the call in assay [7], in assay [8], in assay [10] and in [9] was inactive.
In the case of `O=C(O)CS`, the Potency entry in assay [2], in [3], in [4], in assay [5] and in assay [6] was “inactive” in each case. Besides, the call in assay [7], in [8], in [10] and in assay [9] was inactive.
Turning to `O=C(C1CCCCC1)N1CC(=O)N2CCc3ccccc3C2C1` (stereo not drawn), the Potency result in [4], in assay [5] and in [6] was “inactive” throughout. The compound was classed as inactive in assay [7], in assay [8], in assay [10] and in assay [9].
For `O=C(O)C(=O)O`, the Potency entry in assay [2], in assay [3], in assay [4], in assay [5] and in assay [6] was “inactive” each time. Further, the outcome in assay [7], in assay [8], in [10] and in assay [9] was inactive.
With `Cc1cn([C@H]2C[C@H](N=[N+]=[N-])[C@@H](CO)O2)c(=O)[nH]c1=O`, the Potency result in assay [1], in assay [3], in assay [5] and in assay [6] was “inactive” each time. The call in assay [7], in [8] and in assay [9] was inactive.
Turning to `O=C1CN(/N=C/c2ccc([N+](=O)[O-])o2)C(=O)N1`, the Potency entry in assay [1], in [2], in [3] and in assay [5] was “inactive” each time. Besides, in [6], the Potency is 21.1 µM (active) and 21.6 µM (active) and 21.7 µM (active). Also, the compound was called inactive in assay [7], in assay [8] and in assay [9].
With `Nc1ccc(C(=O)O)cc1`, the Potency result in assay [1], in assay [2], in [3], in assay [4], in assay [5] and in assay [6] was “inactive” each time. The compound was called inactive in assay [7], in [8] and in assay [9].
On to `CC(C)[C@@H]1CC[C@@H](C)C[C@H]1O`, for which the Potency entry in assay [2], in assay [3], in [4], in assay [5] and in assay [6] was “inactive” each time. Also, the compound was called inactive in assay [7], in assay [8], in assay [10] and in assay [9].
Turning to `Cc1ccc(C)c(OCCCC(C)(C)C(=O)O)c1`, the Potency result in assay [2], in [4], in assay [5] and in [6] was “inactive” in each case. Moreover, the compound was called inactive in assay [7], in assay [8] and in assay [9].
Consider `O=NO`, for which the Potency entry in assay [3], in assay [4], in [5] and in assay [6] was “inactive” each time. Further, the compound was classed as inactive in assay [7], in [8], in [10] and in assay [9].
Turning to `CCCCC1C(=O)N(c2ccccc2)N(c2ccccc2)C1=O`, the Potency entry in assay [1], in assay [2], in [3] and in assay [4] was “inactive” each time. For the same compound, the call in assay [7], in [8] and in assay [9] was inactive.
As to `COc1c2occc2cc2ccc(=O)oc12`, the Potency entry in assay [1], in [3] and in assay [5] was “inactive” each time. Moreover, the call in assay [7], in assay [8] and in [9] was inactive.
Regarding `OC(Cn1cncn1)(Cn1cncn1)c1ccc(F)cc1F`, the Potency entry in assay [2], in [3], in assay [4], in assay [5] and in assay [6] was “inactive” each time. Moreover, the compound was classed as inactive in assay [7], in [8], in assay [10] and in assay [9].
Regarding `Cn1cc[nH]c1=S`, the Potency result in assay [2], in [4], in assay [5] and in assay [6] was “inactive” each time. Besides, the call in [7], in [8] and in assay [9] was inactive.
With `C[C@]12C=CC(=O)C=C1CC[C@@H]1[C@@H]2[C@@H](O)C[C@@]2(C)[C@H]1CC[C@]2(O)C(=O)CO`, the Potency entry in assay [1], in assay [2], in assay [3], in assay [4] and in assay [5] was “inactive” throughout. The outcome in assay [7], in [8], in [10] and in assay [9] was inactive.
In the case of `N=C(N)c1ccc(OCCCCCOc2ccc(C(=N)N)cc2)cc1`, the Potency entry in assay [2], in assay [3], in assay [4] and in [5] was “inactive” throughout. Also, the call in [7], in assay [8], in assay [10] and in assay [9] was inactive.
`CNC[C@H](O)c1cccc(O)c1`: the Potency result in assay [1], in assay [3], in [4], in assay [5] and in assay [6] was “inactive” throughout. Moreover, the compound was called inactive in assay [7], in assay [8] and in assay [9].
Turning to `Cn1c(=O)c2[nH]cnc2n(C)c1=O`, the Potency entry in assay [1], in assay [3] and in assay [5] was “inactive” in each case. Moreover, the call in assay [7], in assay [8] and in assay [9] was inactive.
Take `O=C1NC(=O)c2ccccc21`: the Potency result in assay [3], in assay [4], in assay [5] and in assay [6] was “inactive” in each case. Further, the outcome in assay [7], in assay [8], in [10] and in assay [9] was inactive.
